Compounds without any hit were thinned out: in the full panel of roughly 79,000, 15% have a hit. Values without a mark were called inactive. The source made the active and inactive calls. Rule as the data show it: active = growth inhibition above about 70%; inactive = the rest.
Assays:
[1] = NCI Yeast Anticancer Drug Screen. Data for the rad50 strain (AID 155);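 also: 0% = growth of vehicle-only cultures of the same strain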; conditions: S. cerevisiae rad50 strain growth inhibition, hits give high values
Summary of the method: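 Inhibition values express reduced yeast growth in compound-treated cultures relative to vehicle-treated controls.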

[2] = NCI Yeast Anticancer Drug Screen. Data for the mec2-1 strain (AID 157); conditions: S. cerevisiae mec2-1 strain, hits give high values
Summary of the method: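 Mutant yeast (mec2-1) grown with compound; growth inhibition relative to vehicle control reported.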

[3] = NCI Yeast Anticancer Drug Screen. Data for the sgs1 mgt1 strain (AID 161);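 also: 0% = growth of cultures given vehicle only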; conditions: S. cerevisiae sgs1 mgt1 strain, hits give high values
Summary of the method: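 Growth of a repair-deficient yeast mutant was monitored after compound treatment and expressed as inhibition relative to vehicle-treated cultures.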

[4] = NCI Yeast Anticancer Drug Screen. Data for the cln2 rad14 strain (AID 165);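 also: 0% = growth equal to vehicle treated cultures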; conditions: S. cerevisiae cln2 rad14 strain, hits give high values
Summary of the method: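 Readout is yeast growth inhibition versus vehicle-treated controls, using a strain with cln2 and rad14 alterations exposed to compound.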

[5] = NCI Yeast Anticancer Drug Screen. Data for the bub3 strain (AID 167); conditions: S. cerevisiae bub3 mutant strain, hits give high values
Summary of the method: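 Steps: expose the mutant yeast strain to compound; grow alongside vehicle-treated cultures; measure growth; express inhibition against the vehicle cultures.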

[6] = NCI Yeast Anticancer Drug Screen. Data for the mlh1 rad18 strain (AID 175); conditions: S. cerevisiae mlh1 rad18 strain growth inhibition, hits give high values
Summary of the method: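 Genetically defined yeast (DNA repair-deficient) exposed to compounds; growth inhibition determined relative to vehicle.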

[7] = at 5.0 µM (retest, dose inferred, filed as 0.5)
[8] = at 50.0 µM (retest, dose inferred, filed as 5.0)

Compound	growth inhibition [1, 7]	growth inhibition [1, 8]	growth inhibition ([1]; at 50.0 µM)	growth inhibition [2, 7]	growth inhibition [2, 8]	growth inhibition ([2]; at 50.0 µM)	growth inhibition [3, 7]	growth inhibition [3, 8]	growth inhibition ([3]; at 50.0 µM)	growth inhibition [4, 7]	growth inhibition [4, 8]	growth inhibition ([4]; at 50.0 µM)	growth inhibition [5, 7]	growth inhibition [5, 8]	growth inhibition ([5]; at 50.0 µM)	growth inhibition [6, 7]	growth inhibition [6, 8]	growth inhibition ([6]; at 50.0 µM)
COc1ccc2c(c1)C(OC)C1c3c(cc4c(c3-2)OCO4)CCN1C (configuration not stated)	24%	52%	-23.1%	14%	27%	-17.5%	12%	28%	-8.75%	22%	28%	-1.45%	28%	35%	-6.05%	35%	53%	78.3% (active)
[Cl-].[Rh+3].c1ccc(-c2ccnc3c2ccc2c(-c4ccccc4)ccnc23)cc1.c1ccc(-c2ccnc3c2ccc2c(-c4ccccc4)ccnc23)cc1.c1ccc(-c2ccnc3c2ccc2c(-c4ccccc4)ccnc23)cc1	-27%	65%	97.1% (active)	-15%	26%	88.9% (active)	-10%	87% (active)	94.5% (active)	-4%	43%	85.7% (active)	-7%	38%	90.8% (active)	-12%	88% (active)	95.9% (active)
CC1C(c2ccccc2)OCCN1C(=S)Nc1ccc(S(=O)(=O)N2CCCCC2)cc1 (configuration not stated)	46%	86% (active)	85.4% (active)	46%	84% (active)	89.2% (active)	65%	97% (active)	91.5% (active)	62%	96% (active)	89.7% (active)	73% (active)	96% (active)	90.1% (active)	43%	88% (active)	86.4% (active)
Cc1nc([N+](=O)[O-])c(Sc2nncc(-c3ccccc3)n2)n1C	8%	34%	97.3% (active)	4%	38%	97.5% (active)	7%	28%	95% (active)	-5%	9%	93% (active)	1%	21%	97.6% (active)	8%	43%	97.5% (active)
CC(C)N=C(N)/N=C(\N)Nc1ccc2ccc3ccccc3c2c1	3%	99% (active)	99.8% (active)	-9%	99% (active)	25.1%	12%	100% (active)	99.7% (active)	3%	100% (active)	99.5% (active)	27%	99% (active)	46.3%	41%	99% (active)	99.7% (active)
O=C1CSC(=S)N1Cc1cccnc1	1%	19%	45.4%	4%	47%	34%	6%	24%	42.9%	32%	33%	1.95%	-22%	48%	61.8%	-4%	72% (active)	54.9%
Cc1ccc(/C=C2\CNC/C(=C\c3ccc(C)cc3)C2=O)cc1	68%	96% (active)	86% (active)	54%	98% (active)	86.4% (active)	76% (active)	98% (active)	90.5% (active)	55%	91% (active)	77.2% (active)	75% (active)	97% (active)	87.2% (active)	78% (active)	97% (active)	83.8% (active)
CCc1cnc2ccccc2c1/C=C/c1ccc(N(C)C)cc1	-13%	96% (active)	98.4% (active)	9%	96% (active)	97.3% (active)	4%	96% (active)	92.3% (active)	-36%	94% (active)	93.1% (active)	21%	97% (active)	96.8% (active)	-8%	94% (active)	94.7% (active)
CCCCCCCCCCCCCCCCCC1=NCCCN1CCO	7%	6%	96.8% (active)	5%	5%	87.5% (active)	14%	8%	40%	9%	5%	-41.6%	4%	7%	61.1%	23%	7%	83% (active)
